TWEAK-Fn14 inh = inhibitors of TWEAK-Fn14 interaction signaling; AID 1159606; inhibition, % at 10 µM; TWEAK-stimulated Fn14 reporter cells, luciferase luminescence, 8 h; 360,000 compounds, 2% hits; in the data active means inhibition above about 50%
LMP1 NFkB inh = Epstein-Barr LMP1 NF-kappaB reporter inhibition; LMP1-induced NF-kappaB luciferase reporter cells, luminescence; inhibition, % at 12.5 µM; 350,000 compounds, 0.69% hits; in the data active means inhibition above about 41%
TROY NFkB inh = TROY signaling inhibition; AID 1347056; inhibition, % at 10 µM; 360,000 compounds, 0.98% hits; Q293 LMP1-TROYcd NF-kB luciferase reporter, 4 h;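 active means compounds whose plate-normalised and pattern-corrected inhibition of the luciferase reporter signal at the single screening dose is 50% or more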
PAX8 inh HTS = PAX8 transcriptional activity inhibition; inhibition, % at 12.6 µM; AID 652154; RMG-I TPO-luciferase reporter, SteadyGlo, 24 h; 360,000 compounds, 1.2% hits;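 active means mean replicate inhibition at least 60% with every replicate also reaching 60%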;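 further: luciferase light reporting Pax8 driven TPO promoter activity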
LGR2 inh = inhibitors of bursicon-induced Drosophila LGR2 receptor cAMP signaling; HEK293 LGR2, CRE-luciferase, bursicon-stimulated, 4 h; inhibition, % at 9.99 µM; 380,000 compounds, 0.35% hits; AID 720647;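 active means drop in luminescence signal, shown as inhibition above about 50% in the replicate tests, limit read from the data, passing the limit was not always enough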;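 further: agonist challenge used bursicon conditioned medium at about half maximal strength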
EWS-Fli block = blocks EWS/Fli oncoprotein-driven transcription; A673 NR0B1-luciferase reporter, viability-normalised; inhibition, % at 12.6 µM; 350,000 compounds, 0.67% hits; AID 651661;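 active means mean inhibition of at least 50% after viability correction, with every replicate also passing that limit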;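 further: firefly luciferase signal divided by Alamar Blue viability fluorescence both relative to DMSO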
Of the large screens only hits and unclear results are named; the others gave an inactive call. The list is not random: actives were taken first. Their share in the collection is about 3.2%.

COCCCn1nnnc1SCC(=O)Nc1nc2ccccc2s1	TROY NFkB inh 81.3
C[C@@H]1CCCCO[C@@H](CN(C)S(=O)(=O)c2cccs2)[C@@H](C)CN([C@@H](C)CO)C(=O)c2cc(NC(=O)Nc3cccc4ccccc34)ccc2O1	none (no result: TWEAK-Fn14 inh, LMP1 NFkB inh, TROY NFkB inh)
CNC(=O)C[C@@H]1CC[C@H]2[C@H](COc3ccc(NC(=O)c4ccccc4Cl)cc3C(=O)N2C)O1	none (no result: TWEAK-Fn14 inh, LMP1 NFkB inh, TROY NFkB inh)
CC(C)c1ccc(OCC(=O)NN2C(=O)c3ccccc3C2=O)c(Br)c1	TWEAK-Fn14 inh 68.7
CC1=C/C(=C(/c2cc(C)c(O)c(Br)c2)c2ccccc2S(=O)(=O)O)C=C(Br)C1=O	PAX8 inh HTS 77
Nc1ccc(C(=O)Nc2nc3ccccc3s2)cc1	TWEAK-Fn14 inh 62
COc1ccccc1S(=O)(=O)N1CC[C@@H]2[C@H](CO)Nc3ccc(-c4ccc(F)cc4)cc3[C@@H]21	PAX8 inh HTS 67 (no result: TWEAK-Fn14 inh, LMP1 NFkB inh, TROY NFkB inh)
CCOC(=O)c1ccc2ncc(C(=O)OCC)c(NCCCN3CCOCC3)c2c1	none (no result: PAX8 inh HTS, LGR2 inh, EWS-Fli block)
O=[N+]([O-])c1ccc(/C=N/NC(=S)Nc2ccc(Cl)cc2Cl)s1	PAX8 inh HTS 92
CC(C)(O)C#Cc1ccc([C@H]2[C@@H](CO)N3CCCCN(C(=O)c4cccc(F)c4)C[C@@H]23)cc1	none (no result: TWEAK-Fn14 inh, LMP1 NFkB inh, TROY NFkB inh, EWS-Fli block)
COc1cc(C(=O)NCc2ccc(-c3nc4ccccc4s3)cc2)cc(OC)c1OC	none (no result: LGR2 inh)
CCC(=O)Nc1ccc2c(c1)OC[C@@H](C)N(C(=O)CC)C[C@@H](C)[C@H](OC)CN(C)C2=O	none (no result: TWEAK-Fn14 inh, LMP1 NFkB inh, TROY NFkB inh, PAX8 inh HTS)
C[C@H]1CN([C@@H](C)CO)C(=O)c2cc(-c3cccnc3)cnc2O[C@@H]1CN(C)Cc1ccc(-c2ccccc2)cc1	none (no result: TWEAK-Fn14 inh, LMP1 NFkB inh, TROY NFkB inh, PAX8 inh HTS)
CN1CCN(CCOc2ccc(Cc3ccccc3)cc2)CC1	LMP1 NFkB inh 48
C[C@H]1CN([C@@H](C)CO)C(=O)c2cccc(NS(=O)(=O)c3ccc(Cl)cc3)c2O[C@@H]1CN(C)S(=O)(=O)c1cn(C)cn1	none (no result: TWEAK-Fn14 inh, LMP1 NFkB inh, TROY NFkB inh, PAX8 inh HTS)
O=c1cc(C(F)(F)F)[nH]c2ccc(OC(F)(F)F)cc12	none (no result: LMP1 NFkB inh, LGR2 inh)
CC(C)NC(=O)N[C@H]1CC[C@@H](CCNC(=O)C2CCCC2)O[C@H]1CO	none (no result: TWEAK-Fn14 inh, LMP1 NFkB inh, TROY NFkB inh)
CCNC(=O)C[C@@H]1CC[C@H]2[C@@H](COc3ccc(NC(=O)c4cc(C)on4)cc3C(=O)N2C)O1	none (no result: TWEAK-Fn14 inh, LMP1 NFkB inh, TROY NFkB inh)
O=c1cc(C(F)(F)F)[nH]c2c(C(F)(F)F)cccc12	TWEAK-Fn14 inh 61.1, TROY NFkB inh 57.8 (no result: PAX8 inh HTS, LGR2 inh, EWS-Fli block)
C[C@@H]1CN([C@@H](C)CO)S(=O)(=O)c2ccc(-c3ccncc3)cc2O[C@@H]1CN(C)C(=O)Nc1ccc(C(F)(F)F)cc1	none (no result: TWEAK-Fn14 inh, LMP1 NFkB inh, TROY NFkB inh, PAX8 inh HTS)
CN1CCN(/N=C/c2ccc(N(c3ccccc3)c3ccccc3)cc2)CC1	LMP1 NFkB inh 87, TROY NFkB inh 64, LGR2 inh 78
O=C(NCC(F)(F)F)[C@@H]1[C@@H](CO)[C@@H]2Cn3c(cccc3=O)[C@H]1N2CC1CCCCC1	none (no result: TWEAK-Fn14 inh, LMP1 NFkB inh, TROY NFkB inh)
CC1CCN(CCOc2ccc(OCc3ccccc3)cc2)CC1	PAX8 inh HTS 118
O=C(CCl)N(c1ccc(Cl)cc1)c1c[nH]c2ccccc12	TWEAK-Fn14 inh 67, LMP1 NFkB inh inconclusive (no result: PAX8 inh HTS, EWS-Fli block)
C[C@@H]1CN([C@H](C)CO)C(=O)c2cc(NC(=O)Nc3ccc4c(c3)OCO4)ccc2O[C@@H]1CN(C)Cc1ccc(C(=O)O)cc1	none (no result: TWEAK-Fn14 inh, LMP1 NFkB inh, TROY NFkB inh, PAX8 inh HTS)
Nc1nc2ncc(C(=O)c3cc(Cl)cc(Cl)c3O)cc2s1	none
O=C(COC(=O)c1c2c(nc3ccccc13)/C(=C/c1ccco1)CC2)NC1CCCC1	none (no result: EWS-Fli block)
COc1cccc(C(=O)N2CCN(c3ccccn3)CC2)c1	LMP1 NFkB inh 49
CO[C@@H]1CN(C)C(=O)c2cc(NC(=O)C3CC3)ccc2OC[C@H](C)N(C)C[C@H]1C	none (no result: TWEAK-Fn14 inh, LMP1 NFkB inh, TROY NFkB inh)
CCCN(C)C[C@H]1OCCCC[C@@H](C)Oc2ccc(NC(=O)Cc3ccccc3)cc2C(=O)N([C@@H](C)CO)C[C@H]1C	none (no result: TWEAK-Fn14 inh, LMP1 NFkB inh, TROY NFkB inh)
Cn1cnc(S(=O)(=O)N2C[C@H](O)COC[C@H]3O[C@H](CC(=O)NCc4ccc(F)cc4)CC[C@@H]32)c1	none (no result: TWEAK-Fn14 inh, LMP1 NFkB inh, TROY NFkB inh)
C[C@H](CO)N1C[C@H](C)[C@@H](CN(C)C(=O)Nc2ccc(C(F)(F)F)cc2)Oc2ncc(C3=CCCC3)cc2C1=O	none (no result: TWEAK-Fn14 inh, LMP1 NFkB inh, TROY NFkB inh, PAX8 inh HTS)
Cc1ccc(C(=O)c2c(C)oc3c2C(=O)C(=O)c2ccccc2-3)cc1	TWEAK-Fn14 inh 54, LMP1 NFkB inh 46 (no result: PAX8 inh HTS, LGR2 inh, EWS-Fli block)
CC(=O)N1[C@@H]2Cn3c(ccc(-c4ccccc4)c3=O)[C@H]1[C@@H](C(=O)Nc1ccccc1)[C@@H]2CO	none (no result: TWEAK-Fn14 inh, LMP1 NFkB inh, TROY NFkB inh, PAX8 inh HTS)
CCC(C(=O)Nc1cc(C(=O)Nc2cc(C)ccn2)ccc1Cl)c1ccccc1 (stereo not given)	PAX8 inh HTS 69.4
O=C(NC1CCCCC1)C(c1cccnc1)N(C(=O)CCl)c1ccccc1Cl (stereo not given)	TWEAK-Fn14 inh 61.9, LMP1 NFkB inh 62.7, PAX8 inh HTS 100.7
COc1ccccc1C#Cc1ccc2c(c1)O[C@@H](CN(C)Cc1ccncc1)[C@H](C)CN([C@@H](C)CO)S2(=O)=O	PAX8 inh HTS 101 (no result: TWEAK-Fn14 inh, LMP1 NFkB inh, TROY NFkB inh)
COc1ccc(NC(=O)N(C)C[C@@H]2Oc3ccc(NC(=O)CCCCCC(=O)Nc4ccccc4N)cc3CC(=O)N([C@H](C)CO)C[C@@H]2C)cc1	none (no result: TWEAK-Fn14 inh, LMP1 NFkB inh, TROY NFkB inh)
O=C(Cc1ccccn1)c1ccc(Cl)cc1	none
COc1cc(/C=C/C(=O)OCC(=O)Nc2ccccc2Sc2ccc(Cl)cc2)ccc1O	TROY NFkB inh 51.8 (no result: EWS-Fli block)
COc1ccc(CCNC(=O)c2ccc(CSc3ccc(Cl)cc3)o2)cc1OC	TWEAK-Fn14 inh 68 (no result: LMP1 NFkB inh)
CCCC(NCC(O)COc1ccc(-c2ccccc2)cc1)c1ccccc1 (stereo not given)	LGR2 inh 75.0
C[C@@H]1CN([C@H](C)CO)C(=O)c2cc(NS(C)(=O)=O)ccc2O[C@@H](C)CCCCO[C@@H]1CN(C)C(=O)c1ccncc1	none (no result: TWEAK-Fn14 inh, LMP1 NFkB inh, TROY NFkB inh, PAX8 inh HTS)
C[C@@H](NC(=O)C[C@H]1C[C@@H]2c3cc(NC(=O)c4ccc5c(c4)OCO5)ccc3O[C@@H]2[C@H](CO)O1)c1ccccc1	none (no result: TWEAK-Fn14 inh, LMP1 NFkB inh, TROY NFkB inh)

Screening data from PubChem.
